From PMC5540273 (PLoS ONE, 2017)

How the values were obtained:
Conditions in all cases: concentration: 1 μM, replicates: in singlicate; n = 1
HIPK4 = tested on: HIPK4
HPK1 = tested on: HPK1
HUNK = tested on: HUNK
ICK = tested on: ICK
IGF1R = tested on: IGF1R
IKK-alpha = tested on: T1, IKK-alpha
T1 construct: gene CHUK

IKK-beta = tested on: T2, IKK-beta
T2 construct: gene IKBKB

IKK-epsilon = tested on: T3, IKK-epsilon
T3 construct: gene IKBKE

INSRR = tested on: INSRR
INSR = tested on: INSR
IRAK1 = tested on: IRAK1
IRAK3 = tested on: IRAK3
IRAK4 = tested on: IRAK4
ITK = tested on: ITK
[1] = tested on: JAK1(JH1domain-catalytic)
[2] = tested on: JAK1(JH2domain-pseudokinase)
[3] = tested on: JAK2(JH1domain-catalytic)
[4] = tested on: JAK3(JH1domain-catalytic)
JNK1 = tested on: T4, JNK1
T4 construct: gene MAPK8

JNK2 = tested on: T5, JNK2
T5 construct: gene MAPK9
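Note: KINOMEscan kinase panel screen.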

SMILES | %Inh (HIPK4) | %Inh (HPK1) | %Inh (HUNK) | %Inh (ICK) | %Inh (IGF1R) | %Inh (IKK-alpha) | %Inh (IKK-beta) | %Inh (IKK-epsilon) | %Inh (INSRR) | %Inh (INSR) | %Inh (IRAK1) | %Inh (IRAK3) | %Inh (IRAK4) | %Inh (ITK) | %Inh [1] | %Inh [2] | %Inh [3] | %Inh [4] | %Inh (JNK1) | %Inh (JNK2)
Cl.Cl.Cl.N#Cc1ccc(CCNc2nccc(-c3cccc(CN4CCNCC4)c3)n2)cc1 [GSK2137462] | 26% | 48% | 0% | 5% | 11% | 0% | 0% | 20% | 0% | 87% | 0% | 0% | 0% | 7% | 3% | 6% | 0% | 0% | 32% | 0%
Cc1nccc(-c2c(-c3ccc(F)cc3)ncn2CCCN2CCOCC2)n1.Cl [SB-282975] | 50% | 3% | 16% | 39% | 3% | 14% | 12% | 0% | 11% | 3% | 39% | 0% | 30% | 24% | 0% | 17% | 37% | 9% | 13% | 40%
COc1cccc(C2=C(Nc3cc(Cl)c(O)c(Cl)c3)C(=O)NC2=O)c1 [SB-390767] | 0% | 43% | 0% | 27% | 5% | 37% | 56% | 0% | 0% | 0% | 43% | 0% | 47% | 18% | 12% | 0% | 40% | 93.7% | 27% | 20%
CNCc1ccc2nc(NC(=O)c3ccc(C(C)(C)C)cc3)cn2c1 | 5% | 12% | 19% | 27% | 0% | 8% | 6% | 15% | 2% | 9% | 13% | 0% | 0% | 0% | 0% | 17% | 3% | 3% | 18% | 6%
Fc1ccc(-c2nn3cccc(F)c3c2-c2ccncc2)cc1 [GW475620] | 22% | 0% | 0% | 0% | 47% | 0% | 0% | 14% | 0% | 13% | 9% | 2% | 0% | 0% | 10% | 30% | 17% | 0% | 61% | 93.5%
CC(=O)c1c(C)c2cnc(Nc3ccc(N4CCNCC4)cn3)nc2n(C2CCCC2)c1=O | 8% | 0% | 0% | 0% | 0% | 0% | 0% | 15% | 0% | 0% | 0% | 0% | 0% | 0% | 0% | 11% | 0% | 0% | 11% | 0%
CC(C)c1cc(-c2ccc3c(N)n[nH]c3c2)nc(N)n1 [GSK2250882] | 30% | 45% | 0% | 0% | 6% | 0% | 4% | 10% | 0% | 4% | 31% | 4% | 0% | 11% | 0% | 8% | 0% | 0% | 21% | 30%
Cn1cncc1-c1cc2c(Nc3ccc(OCc4ccccc4)cc3)ncnc2cn1 [GW281179] | 0% | 25% | 8% | 5% | 4% | 0% | 6% | 4% | 0% | 2% | 30% | 1% | 17% | 12% | 14% | 0% | 4% | 0% | 13% | 1%
O=C(Nc1n[nH]c2cc(-c3ccsc3)ccc12)C1CC1 [SB-732932] | 17% | 0% | 0% | 63% | 0% | 9% | 9% | 0% | 14% | 9% | 3% | 22% | 9% | 0% | 0% | 4% | 8% | 0% | 36% | 25%
